Assay outcomes: PubChem, National Center for Advancing Translational Sciences (NCATS)
HP1b chromo inh: inhibitors of HP1-beta chromodomain binding to methylated histone tails; P83916; AlphaScreen HP1-beta / biotin-H3K9me3 peptide binding; Potency, µM (doses to about 114 µM), for inactives: at the highest dose activity change, negative = inhibition, usual class: inhibitors; 0.56% of 390,000 active; AID 540317; note: potency is the fitted concentration of half-maximal effect; nearly all actives have a fitted effect of over 70% in size
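Compound inhibition of the preformed complex between 50 nM HP1-beta and 50 nM biotinylated H3K9me3 peptide was read by AlphaScreen. Buffer was PBS pH 7.4 with 0.01% Tween-20. Incubations ran 30 min at room temperature, with 10 ug/mL donor/acceptor beads.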
JMJD2A Tudor: inhibitors of human JMJD2A Tudor domain | AlphaScreen JMJD2A-Tudor / H3K4me3 peptide binding | Potency, µM (doses to about 114 µM), without a hit: at the top dose activity change, negative = inhibition, actives largely listed as inhibitors | 4.4% of 390,000 active; note: potency is the fitted concentration of half-maximal effect; % is set by controls: 0 for no effect and ±100 for the full control effect; nearly all actives have a fitted effect of over 50% in size
CtBP-E1A blk: CtBP/E1A binding inhibition; AlphaScreen GST-E1A/His-CtBP binding, 1536-well; stronger effect = lower value; 0.49% of 340,000 active; AID 651724; activity change, % (no concentration beside the values); in the data active = activity change below about -65%; inconclusive = mostly about -30% to -63%; note: % is set by controls: 0 for no effect and ±100 for the full control effect
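Homogeneous bead-based format: GST-tagged E1A captured on glutathione donor beads, His-tagged CtBP on nickel acceptor beads; compounds precede bead addition by 2 h at 37 °C.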
Six1-Eya2 inh: inhibitors of human Six1/Eya2 interaction. AlphaScreen GST-Six1/His-Eya2 binding, biochemical; stronger effect = lower value. Q15475+O00167. activity change, % (no concentration beside the values). 0.56% of 360,000 active. AID 651725; in the data active = activity change below about -65%; inconclusive = mostly about -30% to -63%; note: % is set by controls: 0 for no effect and ±100 for the full control effect
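AlphaScreen luminescence read after one hour at 37 °C in darkness. Pin-transferred compounds met GST-Six1 and His-Eya2 protein (5X stock 250 nM/500 nM) plus glutathione donor and Ni-chelate acceptor beads (5X, 50 ug/mL).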
G9a block: inhibitors of human histone lysine methyltransferase G9a. Q96KQ7. G9a H3K9 monomethylation, AlphaScreen, 2 h. Potency, µM (titrated, usually from 102 µM), inactives show top-dose activity, negative = inhibition, usual class: inhibitors. 8.8% of 350,000 active. AID 504332; note: potency is the fitted concentration of half-maximal effect; % is set by controls: 0 for no effect and ±100 for the full control effect; nearly all actives have a fitted effect of over 75% in size
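G9a (20 nM) preincubated 15 min RT with compounds, then 500 nM biotinylated H3K9 peptide and 20 uM SAM added; 2 h RT reaction. Monomethyl-H3K9 product detected by AlphaScreen with anti-H3K9me1 antibody, streptavidin donor and anti-rabbit IgG acceptor beads.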
BAZ2B inh: inhibitors of human BAZ2B bromodomain; 4.4% of 360,000 active; AID 504333; AlphaScreen BAZ2B-H3K14Ac peptide displacement; Potency, µM (highest dose often 114 µM), inactives show at the top dose activity change, negative = inhibition, hits mostly inhibitors; Q9UIF8; note: potency is the fitted concentration of half-maximal effect; % is set by controls: 0 for no effect and ±100 for the full control effect; nearly all actives have a fitted effect of over 60% in size
Target sequence (Q9UIF8 whole entry, looked up): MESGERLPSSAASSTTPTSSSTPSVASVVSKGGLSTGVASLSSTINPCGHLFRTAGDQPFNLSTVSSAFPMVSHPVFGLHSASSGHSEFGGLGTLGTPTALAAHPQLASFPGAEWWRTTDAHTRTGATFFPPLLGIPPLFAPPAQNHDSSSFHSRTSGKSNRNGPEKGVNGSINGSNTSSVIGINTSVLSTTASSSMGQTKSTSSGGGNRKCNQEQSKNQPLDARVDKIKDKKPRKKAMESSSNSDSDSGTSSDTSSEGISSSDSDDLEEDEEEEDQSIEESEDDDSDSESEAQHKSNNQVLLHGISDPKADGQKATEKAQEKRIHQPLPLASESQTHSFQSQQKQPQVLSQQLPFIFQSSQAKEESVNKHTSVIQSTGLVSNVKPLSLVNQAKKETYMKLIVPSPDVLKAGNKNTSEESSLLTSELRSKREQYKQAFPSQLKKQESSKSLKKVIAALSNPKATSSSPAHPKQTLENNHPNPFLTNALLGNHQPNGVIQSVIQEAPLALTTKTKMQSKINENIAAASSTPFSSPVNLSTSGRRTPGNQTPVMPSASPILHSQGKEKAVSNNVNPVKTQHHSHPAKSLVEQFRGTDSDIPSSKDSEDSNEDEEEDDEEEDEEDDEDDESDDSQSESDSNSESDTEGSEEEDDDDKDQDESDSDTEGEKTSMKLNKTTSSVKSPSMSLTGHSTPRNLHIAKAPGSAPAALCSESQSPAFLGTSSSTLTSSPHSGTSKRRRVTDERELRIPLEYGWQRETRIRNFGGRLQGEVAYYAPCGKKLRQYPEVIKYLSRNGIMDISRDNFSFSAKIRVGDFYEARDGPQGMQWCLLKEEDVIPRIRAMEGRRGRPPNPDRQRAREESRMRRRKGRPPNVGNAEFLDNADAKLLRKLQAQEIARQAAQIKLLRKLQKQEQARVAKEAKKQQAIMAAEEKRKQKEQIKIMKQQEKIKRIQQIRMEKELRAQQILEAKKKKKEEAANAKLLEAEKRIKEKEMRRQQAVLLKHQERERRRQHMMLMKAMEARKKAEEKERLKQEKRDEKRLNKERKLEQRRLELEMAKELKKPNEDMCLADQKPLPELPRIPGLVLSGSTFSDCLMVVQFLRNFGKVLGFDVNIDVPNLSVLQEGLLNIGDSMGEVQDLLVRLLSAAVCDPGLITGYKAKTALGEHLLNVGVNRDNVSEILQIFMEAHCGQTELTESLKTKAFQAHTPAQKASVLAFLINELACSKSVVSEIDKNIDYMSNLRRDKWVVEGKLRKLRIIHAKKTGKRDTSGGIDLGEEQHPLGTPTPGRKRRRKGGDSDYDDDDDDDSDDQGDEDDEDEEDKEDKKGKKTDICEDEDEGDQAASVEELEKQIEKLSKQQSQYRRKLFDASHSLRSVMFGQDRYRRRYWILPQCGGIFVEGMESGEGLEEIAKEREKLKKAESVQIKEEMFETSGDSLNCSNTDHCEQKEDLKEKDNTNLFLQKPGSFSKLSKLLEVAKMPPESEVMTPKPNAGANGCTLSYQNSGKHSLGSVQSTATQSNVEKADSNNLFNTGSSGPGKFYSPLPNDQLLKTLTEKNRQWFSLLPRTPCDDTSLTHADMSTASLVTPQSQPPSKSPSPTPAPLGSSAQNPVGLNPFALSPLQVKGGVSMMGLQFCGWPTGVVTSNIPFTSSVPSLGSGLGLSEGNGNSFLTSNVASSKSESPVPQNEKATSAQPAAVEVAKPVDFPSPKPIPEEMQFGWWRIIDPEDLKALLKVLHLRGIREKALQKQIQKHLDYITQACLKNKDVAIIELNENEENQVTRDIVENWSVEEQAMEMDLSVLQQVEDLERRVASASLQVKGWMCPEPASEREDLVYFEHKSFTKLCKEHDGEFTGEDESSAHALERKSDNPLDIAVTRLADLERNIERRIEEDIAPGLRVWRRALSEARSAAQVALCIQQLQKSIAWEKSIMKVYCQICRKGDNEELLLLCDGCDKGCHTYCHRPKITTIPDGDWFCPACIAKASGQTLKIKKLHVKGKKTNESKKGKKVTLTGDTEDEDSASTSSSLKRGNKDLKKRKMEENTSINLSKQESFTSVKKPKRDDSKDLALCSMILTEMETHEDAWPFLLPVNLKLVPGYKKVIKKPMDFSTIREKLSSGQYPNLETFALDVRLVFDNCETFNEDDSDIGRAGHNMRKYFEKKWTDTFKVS
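Inhibition is scored as reduced AlphaScreen emission. The BAZ2B/b-H3(5-23)K14Ac complex (50 nM each) in PBS pH 7.4, 0.01% Tween-20 meets compound (up to 110 uM) for 30 min at RT before bead addition.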
* = called active by the depositor; ? = inconclusive; · = no result given; [ ] = remark or other dose. Most compounds without a hit are left out; they make up all but 10% or so of the library. Unless noted, calls come from the whole dose curve; as a rule, active = well fitted inhibition curve with a large enough effect; inconclusive = small, poorly fitted or top-dose-only effect; inactive = no such curve, though single readings can be large or run the other way.

SMILES	HP1b chromo inh	JMJD2A Tudor	CtBP-E1A blk	Six1-Eya2 inh	G9a block	BAZ2B inh
O=C(Nn1c(-c2ccncc2)nc2ccccc2c1=O)c1ccc(Br)cc1	14.7%	-13.0%	18.5	-6.3	15.2%[59 µM]	-17.8%
Cc1cc(C)cc(N2CC(c3nnc(NC(=O)c4ccco4)s3)CC2=O)c1 (stereo not drawn)	14.0%	-20.9%	·	·	-39.9%[59 µM]	-30.6%
O=C(Cc1nn[nH]n1)c1ccccc1O	-9.0%	44.7µM*	10.3	-0.1	-3.6%[59 µM]	-7.8%
Cc1ccc(NC(=O)/C=C\C(=O)N(c2ccc(C(C)C)cc2)C(C(=O)NCc2ccco2)c2ccc(Cl)cc2)cc1 (stereo not drawn)	24.3%	-27.5%	·	·	?	-17.3%
N#CCCN(C(=S)NC(=O)c1ccco1)c1ccccc1F	-19.8%	-33.4%	13.1	6.9	25.1µM*	-24.4%
Cc1ccc(NC(=O)c2c(NC(=O)C(F)(F)F)sc3c2CCCCC3)cc1	?	?	·	·	?	-29.2%
COc1ccc(OCCNc2cc(N3CCOCC3)ccc2[N+](=O)[O-])cc1	-20.7%	79.4µM*	?	?	?	?
Cc1ccc(C(=O)Nc2ccc(N3CCCCC3)cc2)cc1	21.3%	-20.0%	·	·	·	·
O=C(Nc1ccc2oc(-c3cc(Br)ccc3Cl)nc2c1)c1cc2ccccc2o1	38.4%	-26.9%	·	·	?	79.4µM*
O=C(Nc1cc(C(=O)Nc2ccccc2C(=O)O)cc(C(=O)Nc2ccccc2C(=O)O)c1)c1ccccc1	5.5%	?	?	-69.2*	73.8%	-15.0%
O=[N+]([O-])c1cc(-c2cnc3ccccc3n2)ccc1Cl	-22.0%	-33.8%	-7.6	0.0	-3.1%	-20.3%
O=C(Nc1ccccc1C(=O)O)C1=NN=CC1	?	-30.1%	?	?	50.1µM*	-8.8%
COc1ccc(-n2sc3ccccc3c2=O)cc1	·	·	-3.5	-1.6	·	·
O=S(=O)(O)c1cccc(N=Nc2c(O)ccc3ccccc23)c1	?	?	·	-20.3	·	11.2µM*
O=[N+]([O-])c1cccc(-n2cccc2/C=N/Nc2nc(N3CCCCC3)nc(N3CCCCC3)n2)c1	?	?	2.5	-29.1	31.6µM*	·
O=c1[nH]cnc2c1ncn2[C@H]1C[C@H](O)[C@@H](CO)O1	18.4%[57 µM]	-2.3%[57.1 µM]	·	·	·	·
Cc1cc(C)c(S(=O)(=O)Nc2cccc(-c3cn4ccccc4n3)c2)c(C)c1	45.2%	5.01µM*	·	·	-36.3%[59 µM]	-27.5%
COc1ccc(OC)c2sc(NC(=O)C(C)C)nc12	14.2%	-13.9%	-4.1	0.1	-41.8%[59 µM]	-8.6%
CCCN(CC(=O)Nc1ccccc1C)C(=O)c1ccc(N2CCCCC2)c([N+](=O)[O-])c1	-14.4%	?	-2.1	-16.5	50.1µM*	?
O=C(CN1CCC(NC(=O)C2CCCCC2)CC1)Nc1ccccc1	-26.9%[57 µM]	0.891µM*	1.1	6.6	·	·
Cc1oc2cc3oc(=O)c(CC(=O)NCc4ccccc4)c(C)c3cc2c1C	16.9%	-32.7%	·	·	2.9%[59 µM]	-2.8%
Cc1cc(C)n(-c2nnc(NCc3ccc(Cl)cc3)nn2)n1	?	39.8µM*	-10.7	-6.0	-35.3%	?
Cc1ccc(C)c(NC(=O)CN(C)S(=O)(=O)c2ccc3c(c2)CCC(=O)N3)c1	32.5%	-17.2%	·	·	12.2%[59 µM]	-14.6%
O=C(O)CCCNC(=O)c1cccc(C(=O)NCCCC(=O)O)n1	-2.5%	?	6.0	12.5	20µM*	?
O=C(NCCO)c1cccc2c1C(=O)c1ccccc1-2	31.2%	-7.5%	-3.1	-4.2	?	20.9%
COC(=O)c1ccc2c(=O)n(Cc3ccc(C(=O)NCCCN4CCOCC4)cc3)c(=S)[nH]c2c1	24.7%	-15.9%	-24.0	-3.2	?	-13.8%
COc1ccccc1-c1sc2cc3c(cc2c1C#CCO)OCO3	34.3%	-20.7%	0.2	-0.6	5.5%[0.501 µM]	-16.0%
